MCF10A rereplic – A quantitative high throughput screen for small molecules that induce DNA re-replication in MCF 10a normal breast cells; Potency, µM (doses to about 46.1 µM), for the others: top-dose activity, positive = re-replication, hits mostly activators; AID 624296, 2012; MCF 10A DNA re-replication, Hoechst nuclear intensity, 48 h; hit rate 2.9% among 350,000; further: % of control where 0% means no effect; nearly all actives have a fitted effect of over 50% in size
KB-V1 cytotox – qHTS assay for MDR1-selective chemotherapeutics: Primary screen using the drug-selected MDR subline cells KB-V1. hit rate 3.4% among 400,000. KB-V1 MDR cells viability, CellTiter-Glo, 72 h. Potency, µM (series often up to 46.1 µM), hits mostly cytotoxic; further: on the % scale 0 is the no-effect control and ±100 the full control effect; nearly all actives have a fitted effect of over 60% in size
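Cytotoxicity toward P-gp-expressing KB-V1 cells was determined as loss of CellTiter-Glo luminescence after 72 h at 37 degrees C. Compounds were tested in quantitative HTS format across a concentration range, with curves fitted to normalized data.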
KB-3-1 cytotox – qHTS assay for MDR1-selective chemotherapeutics: Primary screen using the parental adenocarcinoma cell KB-3-1; AID 1347075, 2019; hit rate 1.4% among 400,000; KB-3-1 viability, CellTiter-Glo ATP luminescence, 72 h; Potency, µM (series often up to 46.1 µM), actives largely listed as cytotoxic; further: on the % scale 0 is the no-effect control and ±100 the full control effect; nearly all actives have a fitted effect of over 60% in size
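Using CellTiter-Glo luminescence, growth of non-resistant KB-3-1 adenocarcinoma cells is assessed 72 h after pin-tool compound addition at 37 °C. Normalized responses across the concentration series yield fitted curves.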
HT1080 IDH1KD tx – qHTS for induction of synthetic lethality in tumor cells producing 2HG: qHTS for the HT-1080-IDH1KD cell line; HT-1080 IDH1 knockdown viability, ATP luminescence, 48 h; Potency, µM (series often up to 46.1 µM), without a hit: at the top dose activity, negative = toxicity, usual class: cytotoxic; hit rate 2% among 360,000;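 further: 0% = DMSO wells and -100% = cell-free medium wells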
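Luminescent ATP read-out (CellTiter-Glo, 10 min at room temperature) after 48 h compound exposure at 37 °C gave viability of IDH1-knockdown HT-1080 cells. Activity was normalised to DMSO and cell-free wells, then fitted as concentration-response curves.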
SW480 rereplic – A quantitative high throughput screen for small molecules that induce DNA re-replication in SW480 colon adenocarcinoma cells | SW480 DNA re-replication, Hoechst DNA content imaging, 48 h | Potency, µM (series often up to 46.1 µM), inactives show at the highest dose re-replication activation, hits mostly activators | hit rate 1.8% among 340,000; further: % of control where 0% means no effect; nearly all actives have a fitted effect of over 55% in size
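DNA re-replication was detected as more nuclei of elevated Hoechst intensity after 48 hr exposure to compound (23 nL pinned per well of 250 cells).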
HT1080-NT tox – qHTS for induction of synthetic lethality in tumor cells producing 2HG: qHTS for the HT-1080-NT fibrosarcoma cell line. hit rate 1.6% among 360,000. Potency, µM (doses to about 46.1 µM), without a hit: top-dose activity, negative = less viability, actives largely listed as cytotoxic. HT-1080-NT fibrosarcoma viability, CellTiter-Glo ATP luminescence, 48 h;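 further: NT is the 2HG producing partner of a matched IDH1 knockdown line; 0% = DMSO-treated cells and -100% = media-only wells without cells; nearly all actives have a fitted effect of over 55% in size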
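Luminescent CellTiter-Glo readout after 48 hours of compound exposure at 37 degrees C defined viability of HT-1080-NT cells. Activity was normalized to DMSO wells and cell-free media wells; concentration-response curves were fitted and assigned curve classes.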
* marks the source's active call; other numbers are inactive results; i = inactive; u = inconclusive; x = no result shown; ! = not confirmed by another sample; [ ] = remark or other dose. Rows were chosen to be rich in hits. Some 8% of all compounds tested hit in one or more screens of this group. The call rests on the fitted dose curve; in most records, active means well fitted curve in the direction sought with a large enough effect; inconclusive means small, poorly fitted or top-dose-only effect, or another doubt; inactive means no such curve, though single readings can be large; an effect the other way counts as inactive or inconclusive. Potency means the concentration at half of the fitted maximal effect.

SMILES | MCF10A rereplic | KB-V1 cytotox | KB-3-1 cytotox | HT1080 IDH1KD tx | SW480 rereplic | HT1080-NT tox
CCC(=O)c1ccccc1OCCCN1C(=O)NC(C)(C)C1=O | 5% | u | i | -3% | 8% | 5%
Cc1ccc2nc3sc(C(=O)N4CCCc5ccccc54)c(N)c3cc2c1 | u | 6.5µM* | u | 2% | 3.7µM* | -2%
CCOC(=O)c1ccccc1NC(=O)Nc1ccc(OC)c(OC)c1 | 0% | i | i | -30% | 7% | -10%
Cc1ccccc1NCc1ccc(O)c2ncccc12 | u | u | i | 0.71µM* | 3% | 3.2µM*
COc1ccc2c(-c3ccc(OCCN4CCCCC4)cc3)c(-c3ccccc3OC)sc2c1 | u | i | i | u | 7% | u
COc1cccc(-c2nc(SCc3cc(=O)c4cc(Cl)ccc4[nH]3)n[nH]2)c1 | x | i | i | x | x | x
COC(=O)C1=C(C)NC(C)=C(C(=O)OC)C1c1ccc(-c2cc(Cl)ccc2Cl)o1 | u | i | i | u | -5% | 6%
Cc1cc(O)c(C(c2ccccc2)N2CCC(C)CC2)c(=O)n1Cc1ccco1 (centres undefined) | x | i | i | x | x | x
CCN(CC)C(=S)SSC(=S)N(CC)CC | 15µM* | i | i | 0.0052µM*! | u | u
CCOc1cc(N2CCOCC2)c(OCC)cc1NC(=O)COc1ncnc2ccccc12 | 7% | 16µM* | i | -2% | -4% | -16%
Nc1c(C(=O)Nc2ccc(S(=O)(=O)N3CCCC3)cc2)sc2nc3ccc(OC(F)(F)F)cc3cc12 | u | u | 15µM* | u | 15% | u
COC(=O)CSC1=C(C#N)C(c2cccc(F)c2)CC(=O)N1 (centres undefined) | u | u | 16µM* | u | u | 15µM*
Cc1cc(C)c(NC(=O)C2CCN(C(=O)N3CC(C)Oc4ccc(Cl)cc43)CC2)c(C)c1 (centres undefined) | x | i | i | x | x | x
CCN1/C(=C/c2ccc3ccccc3[n+]2CCCS(=O)(=O)[O-])C=Cc2cc(C)ccc21 | 0% | i | i | -17% | -4% | -14%
Cc1cccc(C)c1NC(=O)C(=O)NCC(c1ccc2c(c1)OCO2)N1CCOCC1 (centres undefined) | x | i | i | x | x | x
COc1ccc(-n2c(CCC(=O)O)ccc2-c2ccccc2)cc1 | 2% | i | i | 0% | 2% | -6%
CCSC1=C(C#N)C(c2ccccc2OC)CC(=O)N1 (centres undefined) | 2% | i | i | -2% | -5% | -4%
Cc1cccc(C)c1-n1ncc(C(=O)O)c1C1CCN(C(=O)OC(C)(C)C)CC1 | x | i | i | x | x | x
O=C(Nc1ccccn1)C1CCCN(c2ncnc3c2nc2n3CCCCC2)C1 (centres undefined) | 23µM* | i | i | -12% | -3% | 0%
OCC1OC(O)C(O)C(O)C1O (centres undefined) | 10% | x | x | x | 4% | x
CC(=O)c1ccc(OCCCC(=O)Nc2ccc(Cl)c(S(=O)(=O)N3CCOCC3)c2)cc1 | 17% | i | u | -17% | 4% | -5%
O=C(OCc1ccccc1)c1cccnc1 | 2% | x | x | x | 7% | x
COc1ccc(NC(=O)c2ccc(Br)o2)cc1 | -7% | i | i | 9% | -9% | -3%
O=S(=O)(c1ccc2c(c1)CCCC2)N1CCN(c2nc(-c3ccccc3)nc3ccccc23)CC1 | x | i | i | x | x | x
C=CCCC(=O)Nc1nc(C)c(-c2csc(Nc3ccc(Cl)cc3Cl)n2)s1 | 0% | u | u | u | 14% | 16µM*
SMILES | MCF10A rereplic | KB-V1 cytotox | KB-3-1 cytotox | HT1080 IDH1KD tx | SW480 rereplic | HT1080-NT tox
CC(C)Nc1nnc(SCC(=O)Nc2ccc3c(c2)C(=O)c2ccccc2C3=O)s1 | u | 10µM* | u | u | -44% | -11%
CCOc1ncccc1C(=O)Nc1ccc(Cl)cc1 | u | u | i | 2% | 11% | -5%
CCc1ccc2c(c1)-c1ccccc1S(=O)(=O)N2CC(=O)N1CCCCC1 | x | i | i | x | x | x
O=Cc1cc(-c2ccccc2)[nH]c1-c1ccccc1 | 6.5µM* | i | i | 20% | -5% | 21%
O=C(NCCc1csc(-c2cccnc2)n1)c1cccc(C(F)(F)F)c1 | x | 9.2µM* | u | x | x | x
NC(=O)c1nsc(C(=O)N(Cc2ccco2)C(C(=O)NCc2ccc(F)cc2)c2ccc(O)cc2)c1N (centres undefined) | 13% | i | i | 1% | -2% | -15%
CSCCC(NS(=O)(=O)c1cccc(C(F)(F)F)c1)C(=O)N(C)CCOc1ccc(Cl)cc1 (centres undefined) | u | u | i | -2% | 5.8µM* | 1%
Cc1csc(SCc2nc3sc4c(c3c(=O)[nH]2)CCC4)n1 | 16% | 5.2µM* | i | 2% | -7% | -1%
O=C(CSc1oc(-c2ccc(F)cc2)nc1S(=O)(=O)c1ccc(Cl)cc1)c1ccccc1 | x | i | i | x | x | x
O=C(c1ccc(S(=O)(=O)c2ccccc2)cc1)N1CCc2ccccc2C1 | 4% | 18µM* | i | -2% | -4% | -12%
COc1ccc(NC(=O)C2CCN(c3cc(-c4ccccc4)nc4ncnn34)CC2)cc1OC | 28% | u | u | u | 19% | u
Cc1ccc(O)c(CN(C)Cc2cc(C)ccc2O)c1 | 0% | 21µM* | u | -5% | -3% | 2%
CCN(C(=O)c1nn(-c2ccc(OC)c(Cl)c2)c(=O)c2c1c1ccccc1n2C)c1cccc(C(F)(F)F)c1 | x | u | i | x | x | x
CCN(C[C@H]1N[C@@](Cc2ccccc2)(C(=O)OC)[C@H]2C(=O)N(C)C(=O)[C@@H]12)C(=O)c1ccc(C(C)(C)C)cc1 | -14% | i | i | -7% | -1%[9.22 µM] | 9%
CCOc1ccc(NC(=O)NCc2ccc3c(c2)CCN3C(C)=O)cc1 | x | i | i | x | x | x
C=C(C)C(=O)Oc1ccc(N=Nc2ccc(C)cc2)ccc1=O | 16µM* | u | i | 23µM* | u | u
ClC(Cl)(Cl)c1nc2ccccc2n2nncc12 | u | i | u | 7.3µM* | 13µM* | 6.5µM*
Cc1ccc2cc(CN(Cc3ccco3)C(=O)NCc3ccccc3)c(=O)[nH]c2c1C | 25% | i | i | -10% | 10% | 0%
Cc1cccc(NC(=O)C2CCCN(S(=O)(=O)c3cccc4nsnc34)C2)c1 (centres undefined) | 15µM* | i | i | -19% | u | 0%
COc1ccc(-c2nc3ccccc3o2)cc1NC(=O)COc1ccc(C)cc1 | x | i | i | x | x | x

Compound activity from PubChem BioAssay.
